# Measurements as given in PubChem BioAssay AID1159583 (ICCB-Longwood Screening Facility, Harvard Medical School, 2016).
# Screen size: about 300,000 compounds; about 310 (0.1%) were called active. The sample holds actives, similar compounds and a random draw of the others, so the mix is not that of the screen. Cut-off read from the data, not from the text of the source: active = fluorescence inhibition mostly above about 23% (no sharp cut-off); inactive = mostly below about 17%.
# Experiment: hypoxia reporter signal reduction in M. tuberculosis – fluorescence, absorbance growth readout, primary screen (AID 1159583)
# Conditions: M. tuberculosis hypoxia-regulated fluorescent reporter, stronger effect = higher value, concentration not given here; growth inhibition: measured here: M. tuberculosis growth (absorbance)
SMILES,fluorescence inhibition,growth inhibition
COc1ccc(NC(=O)COC(=O)CON=C(C)c2ccc3c(c2)OCO3)cc1S(N)(=O)=O,-7.57% (inactive),-2.6%
C=CCn1c(SCc2ccc(C(=O)NCCO)cc2)nc2ccccc2c1=O,9.54% (inactive),8.96%
COc1ccc(C(=O)NN=Cc2ccc(OC(=O)c3cccc4ccccc34)c([N+](=O)[O-])c2)cc1,8.45% (inactive),6.08%
CC(=O)Nc1ccc(S(=O)(=O)NN=Cc2ccc(C)o2)cc1,7% (inactive),-2.42%
CC(C)CCn1c(=O)c(C(=O)NN=Cc2cccc(F)c2)c(O)c2ccccc21,5.09% (inactive),2.73%
COC(=O)c1ccc(C=NNC(=O)c2ccc3nc[nH]c3c2)cc1,3.23% (inactive),-1.77%
COc1cccc(CNC(=O)COC(=O)CN2C(=O)NC3(CCCCC3C)C2=O)c1 (configuration not stated),-6.03% (inactive),2.37%
COc1cc(C=NNC(=O)C(=O)NCc2cccnc2)cc(OC)c1OC,11.1% (inactive),2.3%
CC(NCCN1CCOCC1)=C(C#N)C(N)=O,7.39% (inactive),4.01%
Cc1cccc(C=NNC(=O)CN2CCCCCCC2)c1,2.65% (inactive),8.69%
CCn1c(SCC(=O)NN=C(C)c2ccco2)nnc1-c1ccccc1,-6.87% (inactive),-5.95%
CCOc1ccc(-c2cc(C)[n+](CCN(CC)CC)c(-c3ccc(OCC)cc3)c2)cc1,53.9% (active),33.9%
COc1ccccc1C=NNC(=O)c1ccc2c(c1)OCO2,14.7% (inactive),5.14%
COc1ccc2c(c1)C1C(CO2)C(c2ccccc2)[C@]2(C)C(=O)Nc3cc(F)c(F)cc3C(=O)N12 (some centres not stated),12.4% (inactive),11.9%
CCCCN=C1NC(=Cc2ccco2)C(=O)N1c1ccccc1,8.24% (inactive),10.9%
Cc1ccc(C=NNC(=O)Nc2ccccc2)o1,14.8% (inactive),5.33%
COc1cc(C=NNC(=S)NCc2ccccc2)ccc1OCC#N,8.67% (inactive),7.58%
O=C1CC2c3c(cccc3CN1Cc1ccc(F)cc1)CC(O)C2O (configuration not stated),13.8% (inactive),7.24%
Cc1ccc(NCC(=O)NN=Cc2ccc([N+](=O)[O-])o2)cc1,-3.3% (inactive),3.65%
COC(=O)C1=C(c2ccc(OC(F)(F)F)cc2)CC2CCC1N2C(=O)NCCOc1ccc(OC)cc1 (configuration not stated),0.962% (inactive),6.26%
Cc1cc(C=NO)c(C)n1-c1ccccc1,10.5% (inactive),1.78%
O=C(NN=Cc1ccccc1)C(O)c1ccccc1 (configuration not stated),-2.65% (inactive),-6.95%
CC(=NNC(=O)C(=O)Nc1ccc(C)c(Cl)c1)c1ccncc1,9.7% (inactive),2.87%
Oc1ccc(C=NNC(=S)Nc2cccnc2)c(O)c1O,19% (inactive),3.53%
COc1cc(C=NNC(=O)Cc2c[nH]c3ccccc23)cc(OC)c1OC,1.09% (inactive),3.89%
CCN(CC)c1ccc(C=NNS(=O)(=O)c2cccc([N+](=O)[O-])c2)cc1,-5.38% (inactive),0.14%
CCOc1cc(C=NNC(=O)CSc2nnc(C)s2)ccc1OCc1ccccc1Cl,-1.48% (inactive),-4.08%

SMILES,fluorescence inhibition,growth inhibition
Cc1cc(C(=O)NN=Cc2ccc(-c3ccc([N+](=O)[O-])cc3C)o2)n[nH]1,5.18% (inactive),1.96%
COC(=O)[C@]1(Cc2ccccc2)NC(c2ccc(-c3cccc(Cl)c3)c(OC)c2)C2C(=O)N(C)C(=O)C21 (some centres not stated),1.8% (inactive),8.95%
CCOC(=O)c1cc(C)sc1N=CC1C(=O)CC(C)(C)CC1=O,5.08% (inactive),4.24%
CC(Cc1ccccc1)=NNC(=O)CNC(=O)c1cccc(Br)c1,-10% (inactive),-2.78%
O=C1C2CC3C=CC2(O3)C2OCCCN12 (configuration not stated),8.99% (inactive),11.9%
CCOc1ccc2c(c1)C(c1ccc(C)cc1)=NNC(c1ccc(C)cc1)=N2,21.9% (inactive),10.8%
CCOC(=O)C1C2COc3ccc(OC)cc3C2N2C(=O)c3cc(OC)ccc3NC(=O)[C@@]12C (some centres not stated),-0.571% (inactive),-0.925%
CCCCN1C(N)=NCC1CCCCN (configuration not stated),3.89% (inactive),4.01%
O=C(CCCC(=O)NN=Cc1ccccc1C(=O)O)NN=Cc1ccccc1C(=O)O,3.15% (inactive),3.53%
Cc1nn(-c2ccccc2)c(Cl)c1C=NNC(=O)c1cccc(S(=O)(=O)N2CCCC2)c1,10.2% (inactive),5.33%
CN1C(=O)C(=NOC(=O)c2ccccc2Cl)c2ccccc21,12.3% (inactive),3.63%
COC(=O)C1C[C@@]2(Br)c3ccccc3N(S(=O)(=O)c3ccccc3)C2N1C(=O)OC (some centres not stated),-0.203% (inactive),-1.54%
CCOC(=O)C(=Cc1ccc(C)cc1)NC(=O)c1ccccc1,1.97% (inactive),2.94%
COc1cccc(C2Oc3ccc(Br)cc3C(=O)C2OC(=O)NC2CCCC2)c1 (configuration not stated),2.63% (inactive),0.422%
Cc1ccc(S(=O)(=O)NN=Cc2ccc(OC3CSC3)cc2)cc1,-5.05% (inactive),2.12%
CN1CC2C3C(=O)N(C)C(=O)C3[C@](C)(C1=O)N2C(=O)c1ccc(Cl)c(Cl)c1 (some centres not stated),18.2% (inactive),5.39%
O=C(O)CC1c2cc(C(F)(F)F)ccc2S(=O)(=O)N1C1CCCCC1 (configuration not stated),13.2% (inactive),14.6%
CC(=O)C=C(C)NC(Cc1c[nH]c2ccccc12)C(=O)O (configuration not stated),-7.06% (inactive),-3.51%
CSc1ccc(C=NNC(=O)CNc2ccc3ccccc3c2)cc1,3.37% (inactive),-2.84%
NC(Cc1cccc2ccccc12)=NOC(=O)Cc1cccs1,2.6% (inactive),4.27%
CC=CC=CC(=O)Nc1cccc(C2=NOC3(C2)CC(C(N)=O)N(C(=O)c2ccccc2C(=O)c2ccccc2)C3)c1 (configuration not stated),-0.767% (inactive),8.5%
CCN1CC2C3C(=O)N(Cc4ccccc4)C(=O)C3[C@](CC)(C1=O)N2C(=O)c1ccc(Br)cc1 (some centres not stated),6.17% (inactive),7.16%
C/C(C=NNC(=O)c1ccncc1)=C\c1ccccc1,16.5% (inactive),7.43%
Cn1cc([N+](=O)[O-])c(C(=O)NN=Cc2ccc([N+](=O)[O-])cc2)n1,-5.59% (inactive),5.33%
O=C(NN=Cc1cccc2nccnc12)c1ccncc1,93.3%,
Cc1ccc(S(=O)(=O)N(C)CC(=O)NN=Cc2ccc(C)o2)cc1,-4.3% (inactive),1.08%
O=[N+]([O-])c1ccc(Cl)cc1NN=Cc1ccncc1,6.88% (inactive),-1.48%
